Source: PubChem BioAssay AID795 (NMMLSC, 2007)
The campaign covered roughly 24,000 compounds. About 130 (0.54%) were called active. This is one part of a sample in which actives are shown more often than they occur. Values without a mark were called inactive.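 The calls were made as follows: active = side scatter shift above 30%; inactive = the rest.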

experiment: activators of LNCaP prostate cell differentiation, primary screen, flow cytometry side scatter (AID 795); settings: 4 d, at 10 µM, active compounds read high;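 also: androgen-responsive LNCaP prostate cancer cells in charcoal-stripped serum medium; percent of cells past a gate set so DMSO wells show 10% shift; higher shift means more granular cells and more differentiation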

SMILES | side scatter shift
Cn1c2ccccc2c2c(C(=O)N3CCN(c4ccc(F)cc4)CC3)cn(C3CCCC3)c(=O)c21 | 1%
CCn1c(=O)cc(OCC(=O)NCCCN2CCN(c3cccc(Cl)c3)CC2)c2ccccc21 | 27%
Cc1nn(Cc2ccc(Cl)c(Cl)c2)c(C)c1NC(=O)c1cc(C2CC2)on1 | 13%
Cc1ccc(-c2nnc(SC(C)C#N)n2N)cc1 (stereo not drawn) | 11%
CCCOC(=O)c1[nH]c2c(c1C)C(=O)CC(c1cc(OC)c(OC)c(OC)c1)C2 (stereo not drawn) | 11%
S=C1SCN(CCN2CCOCC2)CN1Cc1ccccc1 | 18%
COc1ccccc1NC(=O)CSc1nnc(Cc2cccn2C)n1-c1ccc(F)cc1 | 14%
CCN(c1ccc2c(c1)OCO2)S(=O)(=O)c1cc(Br)cc2c1N(C(=O)C1CC1)CC2 | 6%
O=C(O)CCC(=O)Nc1ccc(N2CCOCC2)cc1 | 6%
CCCS(=O)(=O)N1CCN(C(=O)c2cccs2)CC1 | 14%
CC1(C)CC(=O)C=C(NCc2ccncc2)C1 | 6%
CCOC(=O)CSc1nnc(CNC(=O)Cc2ccccc2)n1-c1ccccc1OC | 15%
CCn1cc(C(=O)N2CCN(C3CCCCC3)CC2)c2cc(OC)c(OC)cc2c1=O | 7%
COc1cccc(NC(=O)Nc2nnc(N3CCCCC3C)s2)c1 (stereo not drawn) | 6%
CC(CCc1ccccc1)NC(=O)c1ccc(Br)o1 (stereo not drawn) | 5%
Cc1ccsc1C(C(=O)NC1CCCCC1)N(C(=O)Cc1cccs1)C1CC1 (stereo not drawn) | 9%
COc1cccc(NS(=O)(=O)c2ccc3[nH]cc(C(=O)NCCCOC(C)C)c(=O)c3c2)c1 | 11%
CCN(Cc1ccccc1)C(=O)CSc1nc(C)cc2c1C(=O)OC2 | 4%
CCCN1CCN(CCCNC(=O)CN2C(=O)COc3ccccc32)CC1 | 7%
COc1ccccc1CNC(=O)CCCNS(=O)(=O)c1cccc2nsnc12 | 4%
CCOc1ccc(NC(=O)N(CCC(C)C)C(C)c2ccco2)cc1 (stereo not drawn) | 7%

SMILES | side scatter shift
COCCCNC(=O)c1ccc(CNS(=O)(=O)c2ccc(NC(C)=O)cc2)cc1 | 15%
CC(NC(=O)COc1ccccc1)C(=O)NC1=NCCS1 (stereo not drawn) | 13%
COc1ccc(CC(=O)Nc2ccc(-c3nnc(-c4ccc(C)cc4)o3)cc2)cc1 | 37% (active)
Cc1cccc(N2C(=O)SC(N(CC(=O)O)c3cccc(C)c3)C2=O)c1 (stereo not drawn) | 5%
Cc1ccc2nc3n(c(=O)c2c1)CCC3 | 8%
CCn1c(=O)cc(SCC(=O)NCc2ccc3c(c2)OCO3)c2ccccc21 | 20%
OCc1nc(CO)n(Cc2ccccc2)n1 | 7%
CCOC(=O)C1CCCN(C(=O)Cn2ncc3c(=O)oc4ccc(C)cc4c32)C1 (stereo not drawn) | 5%
Cc1nc2nc(SCC(=O)NCc3ccco3)nn2c(C)c1Cc1ccccc1 | 4%
Cc1ccc(C(c2sc3nc(C)nn3c2O)N2CCN(c3ccccc3)CC2)cc1 (stereo not drawn) | 10%
O=c1c(-c2ccccc2)coc2c(CN3CCOCC3)c(O)ccc12 | 9%
Cc1cccc(CSc2nnc(Cn3c(=O)sc4ccccc43)n2C)c1 | 9%
CCCCCCn1c(CN2CCCC(C)C2)nc2c1c(=O)n(C)c(=O)n2C (stereo not drawn) | 7%
COc1ccc(N=Cc2c(O)[nH]c3ccccc23)cc1OC | 15%
COc1ccc(OC)c(N=Cc2c(O)[nH]c3ccccc23)c1 | 48% (active)
FC(F)Oc1ccccc1C1CC(c2ccc(Br)s2)Nc2ncnn21 (stereo not drawn) | 11%
O=C(CN1C(=O)C2C3C=CC(C3)C2C1=O)NCC1COc2ccccc2O1 (stereo not drawn) | 9%
CCC(C)(C)n1nnnc1C(c1ccccc1OC)N1CCSCC1 (stereo not drawn) | 10%
CCc1c(C)nc(N2CCN(Cc3ccccc3)CC2)[nH]c1=O | 8%
COc1ccc(NC(=O)C2CCCN(S(=O)(=O)c3cccc4cccnc34)C2)cc1 (stereo not drawn) | 6%
Cc1ncn(C23CC4CC(CC(O)(C4)C2)C3)n1 | 9%

SMILES | side scatter shift
CCOC(=O)CNC(=O)CN1C(=O)CCSc2ccccc21 | 7%
COc1ccc(OC)c(CN2C(=O)CCC2(C)C(=O)NC2CCCCCC2)c1 (stereo not drawn) | 11%
CCOC(=O)c1c(N)c(C#N)nn1-c1ccccc1C(=O)OC | 6%
Cc1cc(C)nc(-n2nc(C)cc2NC(=O)c2ccc(Br)o2)n1 | 9%
C=CCn1c(=N)n(CC(O)COc2ccc(OC)cc2)c2ccccc21 (stereo not drawn) | 8%
CCOc1ccc(C(=O)N(Cc2ccc(N(C)C)cc2)C2CCS(=O)(=O)C2)cc1 (stereo not drawn) | 12%
COC(=O)c1[nH]c2ccccc2c1NS(=O)(=O)c1ccc(OC)cc1OC | 10%
O=C1NC(c2ccncc2)Nc2sc3c(c21)CCCC3 (stereo not drawn) | 3%
O=C(NC(=O)c1ccc(Cl)c(Cl)c1)OC1CCS(=O)(=O)C1 (stereo not drawn) | 6%
C/C(=N\O)C1(C)N(O)C(C)(C)C(c2ccc(Br)cc2)=[N+]1[O-] (stereo not drawn) | 11%
CC(=O)N1CCc2cc(S(=O)(=O)Nc3ccccc3N3CCN(C)CC3)ccc21 | 15%
CCOC(=O)CSc1nc2c(c(=O)n(C)c(=O)n2C)n1Cc1ccccc1F | 11%
Cc1ccc(N(C(=O)CC2NC(=O)NC2=O)C2(C(=O)NC3CCCC3)CCCCC2)cc1 (stereo not drawn) | 0%
CC12CN3CC(C)(CN(C1)C3c1ccc(Cl)cc1Cl)C2=O (stereo not drawn) | 7%
C/C(=C(\C#N)C(=O)NCCCN1CCOCC1)N(C)C | 13%
COc1ccc2c(c1)CCc1c(C(=O)Nc3c(C)n(C)n(-c4ccccc4)c3=O)noc1-2 | 1%
Cc1cccc(C2c3c(n(C)c(=O)n(C)c3=O)N=C3c4ccccc4C(=O)C32)c1 (stereo not drawn) | 36% (active)
CCCCn1c(=S)[nH]c2ncccc2c1=O | 3%
CC(=O)NC(C)c1nc2ccccc2n1Cc1ccccc1F (stereo not drawn) | 7%
O=C(c1ccco1)N1CCN(CC(=O)N(C2CCCCC2)C2CCS(=O)(=O)C2)CC1 (stereo not drawn) | 9%
COCCN(CC(=O)Nc1ccccc1C)S(=O)(=O)c1ccc(S(=O)(=O)N2CCCC2)cc1 | 3%
